The panel holds about 83,000 compounds, 20% with a hit somewhere; the sample as a whole holds those more often.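 Negative percent growth values reflect cell death: -40 means 40% of the cells present at the start died, and -100 means all died.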 Unmarked numbers belong to inactive results. The source made the active and inactive calls. Rule for the calls: active = growth percent below 10; inactive = the rest.

In one assay the test system is LOX IMVI melanoma. Briefly: NCI-60 one-dose screen, 48 h (100 = growth as untreated, 0 = no growth, -100 = all killed). Conditions: 10 µM.
On to `COc1cc(Cl)cc(-c2nn(-c3cccc(NC(=O)Nc4ccc(Cl)c(Cl)c4)c3)cc2-c2ccncc2)c1`, for which the growth was 9.24% (active).

`CC1=C(N2CCOCC2)C(N2CCOCC2)=C(C)C(=O)C1=O`: the growth is 101%.

Regarding `COc1cc(-c2nc(Nc3nc4ccccc4s3)[nH]c(=O)c2C#N)cc(OC)c1O`, the growth is 106%.

Take `COc1ccc(CN2CCC(N3CCCC3=O)c3cc(Cl)ccc32)cc1` (stereo not given): the growth is 103%.

On to `CC(=O)O[C@]1(C)CC[C@H]2[C@H](CNCCc3ccc(Cl)cc3)C(=O)O[C@@H]2C2=C(C)C(=O)C[C@H]21`, for which the growth was 90.6%.

Consider `COc1ccc(-c2nn(-c3cccc(NC(=O)Nc4cc(C(F)(F)F)cc(C(F)(F)F)c4)c3)cc2-c2ccncc2)cc1Cl`, for which the growth is 12.9%.

Turning to `CN(CCc1ccccn1)c1ccccc1`, the growth was 102%.

Take `COc1ccc(N=C2C(=Nc3ccc(OC)cc3)N(c3ccc(N(C)C)cc3)C(=S)N2c2ccc(OC)cc2)cc1`: the growth was 86.3%.

As for `COc1cc2nc(Nc3cccc(NC(C)=O)c3)nc(N)c2cc1OC`, the growth was 86.7%.

For the compound `C#Cc1ccc(-n2c(/C=C/c3ccc(Cl)c(F)c3)nc3ncccc3c2=O)cc1`, the growth was -57% (active).

For `COc1cccc(Cn2c(-c3nonc3N)nc3ccccc32)c1`, the growth is 40.9%.

As to `c1ccc([I+]c2ccccc2)cc1`, the growth is 43.1%.

Regarding `O=C(c1cccs1)c1ccccc1Cc1ccccc1`, the growth is 103%.

Consider `COc1ccc(-c2ccc(-c3ccc(C(=N)N)cn3)o2)cc1`, for which the growth is 61.8%.

For `Nc1c(C(=O)Nc2cccc3ccccc23)sc2nc3c(cc12)C(=O)CCC3`, the growth was 29.7%.

With `COc1ccc(Nc2ccnc(NCCNc3ccnc4cc(Cl)ccc34)n2)cc1`, the growth was 8.82% (active).

In the case of `O=C(Nc1ccc(Cl)c([N+](=O)[O-])c1)Nc1nc2ccccc2s1`, the growth was 91.4%.

For `COc1cc(C(=O)/C=C/c2cc(-c3cc(OC)c(OC)c(OC)c3)n[nH]2)cc(OC)c1OC`, the growth was -62.7% (active).

On to `CC(=O)N1C/C(=C/c2ccc(Cl)cc2)C(=O)/C(=C/c2ccc(Cl)cc2)C1`, for which the growth was -79.6% (active).

`COc1cc(/C=N/NC(=O)c2ccccc2Nc2cccc(C(F)(F)F)c2)cc(OC)c1OC`: the growth was 11.9%.

For `O=C1N=NC2=C1c1c3ccccc3c(O)n1CC2`, the growth is 105%.

Consider `CS(=O)(=O)Nc1cccc(-c2cc(-c3ccccc3Cl)c(C#N)c(N)n2)c1`, for which the growth is 43.7%.

As for `N#Cc1ncc(-c2ccc(C(F)(F)F)cc2)c(NCc2cc(C(F)(F)F)cc(C(F)(F)F)c2)n1`, the growth was 14.9%.

In the next assay the test system is SK-MEL-28 melanoma. The assay is described as above. Particulars: 10 µM.
With `CCCCCCCNc1nc(C=O)ncc1-c1ccc(C(F)(F)F)cc1`, the growth is 104%.

Consider `C#Cc1ccc(-n2c(/C=C/c3ccc4ccccc4n3)nc3ncccc3c2=O)cc1`, for which the growth is -52.8% (active).

For the compound `O=C1c2ccc3c4c(ccc(c24)C(=O)N1CCNCc1ccccc1)C(=O)N(CCNCc1ccccc1)C3=O`, the growth is 6% (active).

Consider `CCN(CC)Cc1cc(Nc2ccnc3cc(Cl)ccc23)ccc1OC`, for which the growth is 108%.

On to `Nc1ccc2c(c1)C1(CCC2)NC(=O)NC1=O` (stereo not given), for which the growth was 113%.

On to `O=C(Nc1cccc(Cl)c1)Nc1nccs1`, for which the growth was 103%.

With `O=C1NC(=O)N(Cc2ccccc2)CC1Br` (stereo not given), the growth is 97.7%.

On to `COc1cc(C(=O)N2CCN(c3ccccc3OC)CC2)c(N)cc1OCCCN1CCN(c2ccccc2OC)CC1`, for which the growth is 119%.

For the compound `CN(C)N=Nc1nn(C(=O)Nc2ccc(Cc3ccccc3)cc2)c2ccccc12`, the growth is 43.2%.

As to `CC(=O)N(C)c1ccc(Nc2ccc(Nc3ccc(N(C)C(C)=O)cc3)c3c2C(=O)c2ccccc2C3=O)cc1`, the growth is 106%.

`CCOC(=O)C1(CC(C)C)CCOC1=O` (stereo not given): the growth was 103%.

As for `COc1ccc2c(c1)nc(N)c1c3cccnc3cn21`, the growth is 62.6%.

Consider `CSCCCNC(=O)c1ccc2c(c1)/C(=C/c1[nH]c(C)cc1C)C(=O)N2`, for which the growth was 17.6%.

As for `CC1=C(N2CCOCC2)C(N2CCOCC2)=C(C)C(=O)C1=O`, the growth was 106%.

In the case of `COc1cc(-c2nc(Nc3nc4ccccc4s3)[nH]c(=O)c2C#N)cc(OC)c1O`, the growth was 110%.

`COc1ccc(CN2CCC(N3CCCC3=O)c3cc(Cl)ccc32)cc1` (stereo not given): the growth is 116%.

As to `CC(=O)O[C@]1(C)CC[C@H]2[C@H](CNCCc3ccc(Cl)cc3)C(=O)O[C@@H]2C2=C(C)C(=O)C[C@H]21`, the growth was 101%.

With `COc1cc2nc(Nc3cccc(NC(C)=O)c3)nc(N)c2cc1OC`, the growth was 90.3%.

On to `C#Cc1ccc(-n2c(/C=C/c3ccc(Cl)c(F)c3)nc3ncccc3c2=O)cc1`, for which the growth is -8.26% (active).

On to `COc1cccc(Cn2c(-c3nonc3N)nc3ccccc32)c1`, for which the growth was 43.7%.

In the case of `c1ccc([I+]c2ccccc2)cc1`, the growth is 87.4%.

For the compound `O=C(c1cccs1)c1ccccc1Cc1ccccc1`, the growth is 101%.

`COc1ccc(-c2ccc(-c3ccc(C(=N)N)cn3)o2)cc1`: the growth was 86.5%.

In the case of `Nc1c(C(=O)Nc2cccc3ccccc23)sc2nc3c(cc12)C(=O)CCC3`, the growth is 42.8%.

Regarding `COc1ccc(Nc2ccnc(NCCNc3ccnc4cc(Cl)ccc34)n2)cc1`, the growth was -29% (active).

Regarding `O=C(Nc1ccc(Cl)c([N+](=O)[O-])c1)Nc1nc2ccccc2s1`, the growth is 98.8%.

As for `COc1cc(C(=O)/C=C/c2cc(-c3cc(OC)c(OC)c(OC)c3)n[nH]2)cc(OC)c1OC`, the growth is -59.5% (active).

As to `CC(=O)N1C/C(=C/c2ccc(Cl)cc2)C(=O)/C(=C/c2ccc(Cl)cc2)C1`, the growth is -54.2% (active).

With `COc1cc(/C=N/NC(=O)c2ccccc2Nc2cccc(C(F)(F)F)c2)cc(OC)c1OC`, the growth was 39.3%.

Take `O=C1N=NC2=C1c1c3ccccc3c(O)n1CC2`: the growth is 108%.

On to `CS(=O)(=O)Nc1cccc(-c2cc(-c3ccccc3Cl)c(C#N)c(N)n2)c1`, for which the growth was 69.1%.

As to `N#Cc1ncc(-c2ccc(C(F)(F)F)cc2)c(NCc2cc(C(F)(F)F)cc(C(F)(F)F)c2)n1`, the growth was 39.3%.

The record behind these values is PubChem BioAssay (NCI).
